# Assay results as given in PMC7862700, “An all-to-all approach to the identification of sequence-specific readers for epigenetic DNA modifications on cytosine”.
# How the values were obtained:
# Assay in all cases: DAPPL (digital affinity profiling via proximity ligation, sequencing); 10 mM Tris-HCl pH 7.5, 50 mM NaCl, 1 mM DTT, 4% glycerol, room temperature, 30 min; GST-TFs on glutathione beads, 16-mer random dsDNA library, 0.1% formaldehyde crosslink after washing; high values mean tight binding
# FLI1 = biological target: T1, FLI1 (Homo sapiens, UniProt Q01543 1-452); settings: protein: recombinant; tags: N-terminal GST; dsDNA, one strand shown
# T1 sequence: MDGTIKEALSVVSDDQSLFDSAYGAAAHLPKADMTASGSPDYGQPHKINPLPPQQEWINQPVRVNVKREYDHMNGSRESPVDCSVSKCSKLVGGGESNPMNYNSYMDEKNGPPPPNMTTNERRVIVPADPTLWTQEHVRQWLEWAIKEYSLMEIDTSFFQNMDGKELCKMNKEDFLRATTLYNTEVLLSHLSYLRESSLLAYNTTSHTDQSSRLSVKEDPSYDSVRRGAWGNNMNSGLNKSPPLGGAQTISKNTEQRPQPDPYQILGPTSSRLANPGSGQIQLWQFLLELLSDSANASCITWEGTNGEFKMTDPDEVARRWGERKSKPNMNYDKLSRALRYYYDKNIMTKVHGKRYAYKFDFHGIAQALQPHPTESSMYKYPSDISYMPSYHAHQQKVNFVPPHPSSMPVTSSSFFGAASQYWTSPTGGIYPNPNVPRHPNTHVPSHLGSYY
# How it was run: (§1)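 A tag-only sample was pooled with DNA-barcoded human transcription factors that had been expressed in yeast as GST fusions and captured on glutathione beads. The pools were incubated for 30 min at room temperature with 200 nmole of a random double-stranded 16-mer DNA library in Tris/NaCl/DTT/glycerol buffer, then washed, crosslinked with 0.1% formaldehyde, proximity-ligated (BsaI/T4 ligase, 1 h, 37 °C), PCR-amplified and sequenced on an Illumina NextSeq500. Binding signal is each hexamer's read frequency for a factor divided by its frequency for the tag-only sample.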
# ELK1 = biological target: T2, ELK1 (Homo sapiens, UniProt P19419 1-428); settings: protein: recombinant; tags: N-terminal GST; dsDNA, one strand shown
# T2 sequence: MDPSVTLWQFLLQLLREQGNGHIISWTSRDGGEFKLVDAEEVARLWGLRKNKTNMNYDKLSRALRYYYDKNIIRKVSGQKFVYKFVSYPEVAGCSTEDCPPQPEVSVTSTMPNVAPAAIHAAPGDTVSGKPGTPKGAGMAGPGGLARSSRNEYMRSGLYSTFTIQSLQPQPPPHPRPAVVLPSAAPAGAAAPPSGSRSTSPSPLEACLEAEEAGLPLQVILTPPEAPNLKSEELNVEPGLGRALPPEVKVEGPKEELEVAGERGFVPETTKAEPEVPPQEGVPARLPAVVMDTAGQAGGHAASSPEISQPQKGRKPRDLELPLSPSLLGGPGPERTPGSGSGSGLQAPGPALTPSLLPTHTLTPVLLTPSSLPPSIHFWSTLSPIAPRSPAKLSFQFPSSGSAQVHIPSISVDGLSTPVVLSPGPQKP
# How it was run: as §1
# GABPA = biological target: T3, GABPA (Homo sapiens, UniProt Q06546 1-454); settings: protein: recombinant; tags: N-terminal GST; dsDNA, one strand shown
# T3 sequence: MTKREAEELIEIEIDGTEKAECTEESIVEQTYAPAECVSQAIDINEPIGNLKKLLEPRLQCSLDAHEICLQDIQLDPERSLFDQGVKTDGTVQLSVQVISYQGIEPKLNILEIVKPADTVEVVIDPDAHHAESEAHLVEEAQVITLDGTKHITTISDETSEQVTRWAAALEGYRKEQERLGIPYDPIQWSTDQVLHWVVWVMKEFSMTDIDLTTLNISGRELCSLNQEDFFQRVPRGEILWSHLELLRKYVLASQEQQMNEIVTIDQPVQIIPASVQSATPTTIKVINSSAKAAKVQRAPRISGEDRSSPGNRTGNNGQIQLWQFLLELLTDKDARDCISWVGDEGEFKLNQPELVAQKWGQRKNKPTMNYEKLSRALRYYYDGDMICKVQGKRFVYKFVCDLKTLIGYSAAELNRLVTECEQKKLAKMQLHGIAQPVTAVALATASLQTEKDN
# How it was run: as §1
# ERG = biological target: T4, ERG (Homo sapiens, UniProt P11308 1-479); settings: protein: recombinant; tags: N-terminal GST; dsDNA, one strand shown
# T4 sequence: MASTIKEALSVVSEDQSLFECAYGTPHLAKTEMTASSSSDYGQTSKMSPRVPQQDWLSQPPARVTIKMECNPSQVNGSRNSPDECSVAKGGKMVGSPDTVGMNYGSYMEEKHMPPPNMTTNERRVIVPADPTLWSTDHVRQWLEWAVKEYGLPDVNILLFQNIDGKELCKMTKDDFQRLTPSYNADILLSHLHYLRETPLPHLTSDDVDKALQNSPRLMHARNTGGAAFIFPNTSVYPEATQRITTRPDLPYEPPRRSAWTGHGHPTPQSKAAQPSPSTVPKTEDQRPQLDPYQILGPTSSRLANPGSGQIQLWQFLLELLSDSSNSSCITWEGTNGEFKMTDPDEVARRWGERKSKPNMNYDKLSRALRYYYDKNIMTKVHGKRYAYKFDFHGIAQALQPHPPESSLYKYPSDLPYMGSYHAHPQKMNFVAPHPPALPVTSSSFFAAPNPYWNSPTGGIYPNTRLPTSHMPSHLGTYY
# How it was run: as §1
# ELF1 = ELF1 (Homo sapiens, UniProt P32519 1-619); settings: protein: recombinant; tags: N-terminal GST; dsDNA, one strand shown
# How it was run: as §1
# SPI1 = SPI1 (Homo sapiens, UniProt P17947 1-270); settings: protein: recombinant; tags: N-terminal GST; dsDNA, one strand shown
# How it was run: as §1
# SPIB = SPIB (Homo sapiens, UniProt Q01892 1-262); settings: protein: recombinant; tags: N-terminal GST; dsDNA, one strand shown
# How it was run: as §1
# ELK3 = biological target: T5, ELK3 (Homo sapiens, UniProt P41970 1-407); settings: protein: recombinant; tags: N-terminal GST; dsDNA, one strand shown
# T5 sequence: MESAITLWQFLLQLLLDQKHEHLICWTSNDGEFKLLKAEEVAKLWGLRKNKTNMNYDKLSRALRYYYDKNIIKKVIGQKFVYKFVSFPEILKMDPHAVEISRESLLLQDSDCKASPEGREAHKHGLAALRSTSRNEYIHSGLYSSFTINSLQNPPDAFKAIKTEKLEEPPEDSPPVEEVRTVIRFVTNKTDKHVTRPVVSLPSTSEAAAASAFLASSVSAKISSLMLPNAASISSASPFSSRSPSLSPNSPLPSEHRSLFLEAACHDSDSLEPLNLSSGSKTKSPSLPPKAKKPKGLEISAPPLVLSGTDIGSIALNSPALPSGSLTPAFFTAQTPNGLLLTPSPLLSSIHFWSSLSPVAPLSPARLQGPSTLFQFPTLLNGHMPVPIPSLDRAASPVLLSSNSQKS
# How it was run: as §1
# FEV = biological target: T6, FEV (Homo sapiens, UniProt Q99581 1-238); settings: protein: recombinant; tags: N-terminal GST; dsDNA, one strand shown
# T6 sequence: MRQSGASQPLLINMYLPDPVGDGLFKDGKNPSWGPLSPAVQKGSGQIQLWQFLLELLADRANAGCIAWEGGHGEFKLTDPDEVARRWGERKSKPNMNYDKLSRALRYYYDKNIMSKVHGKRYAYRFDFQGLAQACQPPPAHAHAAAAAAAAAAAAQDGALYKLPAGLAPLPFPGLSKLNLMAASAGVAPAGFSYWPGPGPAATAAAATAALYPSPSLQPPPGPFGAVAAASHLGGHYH
# How it was run: as §1
# ETV5 = ETV5 (Homo sapiens, UniProt P41161 1-510); settings: protein: recombinant; tags: N-terminal GST; dsDNA, one strand shown
# How it was run: as §1
# HSF1 = HSF1 (Homo sapiens, UniProt Q00613 1-529); settings: protein: recombinant; tags: N-terminal GST; chain copies: 3; dsDNA, one strand shown
# How it was run: as §1
# ELF4 = ELF4 (Homo sapiens, UniProt Q99607 1-663); settings: protein: recombinant; tags: N-terminal GST; dsDNA, one strand shown
# How it was run: as §1
# ELK4 = biological target: T7, ELK4 (Homo sapiens, UniProt P28324-2 1-405); settings: protein: recombinant; tags: N-terminal GST; dsDNA, one strand shown
# T7 sequence: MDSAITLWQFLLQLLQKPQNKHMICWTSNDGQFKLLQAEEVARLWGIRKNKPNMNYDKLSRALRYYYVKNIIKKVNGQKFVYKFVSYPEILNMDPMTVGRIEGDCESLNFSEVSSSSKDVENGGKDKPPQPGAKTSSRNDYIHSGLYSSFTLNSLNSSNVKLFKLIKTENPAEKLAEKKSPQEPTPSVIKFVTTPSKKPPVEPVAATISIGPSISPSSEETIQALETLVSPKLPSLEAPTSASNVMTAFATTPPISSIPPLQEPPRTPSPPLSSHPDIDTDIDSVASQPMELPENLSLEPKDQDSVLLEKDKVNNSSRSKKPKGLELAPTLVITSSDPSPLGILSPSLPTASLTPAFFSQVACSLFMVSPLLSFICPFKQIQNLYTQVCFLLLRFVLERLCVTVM
# How it was run: as §1
# ETV2 = biological target: T8, ETV2 (Homo sapiens, UniProt O00321 1-342); settings: protein: recombinant; tags: N-terminal GST; dsDNA, one strand shown
# T8 sequence: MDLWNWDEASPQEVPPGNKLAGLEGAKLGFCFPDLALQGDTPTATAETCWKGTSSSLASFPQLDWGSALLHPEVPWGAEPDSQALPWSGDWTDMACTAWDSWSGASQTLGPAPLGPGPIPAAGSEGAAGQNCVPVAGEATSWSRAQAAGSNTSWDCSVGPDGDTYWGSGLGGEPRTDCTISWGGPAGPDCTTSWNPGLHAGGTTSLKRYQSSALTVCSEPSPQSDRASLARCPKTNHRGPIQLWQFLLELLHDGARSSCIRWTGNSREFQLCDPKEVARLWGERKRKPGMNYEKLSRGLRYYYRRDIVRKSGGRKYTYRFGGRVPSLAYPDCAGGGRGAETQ
# How it was run: as §1
# ELF3 = biological target: T9, ELF3 (Homo sapiens, UniProt P78545 1-371); settings: protein: recombinant; tags: N-terminal GST; dsDNA, one strand shown
# T9 sequence: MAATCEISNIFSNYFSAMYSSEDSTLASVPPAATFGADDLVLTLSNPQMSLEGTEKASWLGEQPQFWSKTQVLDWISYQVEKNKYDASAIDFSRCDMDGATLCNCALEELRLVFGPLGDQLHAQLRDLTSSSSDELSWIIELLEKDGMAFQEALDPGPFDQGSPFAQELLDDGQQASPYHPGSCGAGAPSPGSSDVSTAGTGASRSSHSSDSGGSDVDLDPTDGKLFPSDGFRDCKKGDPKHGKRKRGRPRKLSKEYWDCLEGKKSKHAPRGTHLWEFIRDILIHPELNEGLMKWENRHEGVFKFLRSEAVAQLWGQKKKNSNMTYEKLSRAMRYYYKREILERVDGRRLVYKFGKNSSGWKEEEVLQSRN
# How it was run: as §1
# CRX = CRX (Homo sapiens, UniProt O43186 1-299); settings: protein: recombinant; tags: N-terminal GST; dsDNA, one strand shown
# How it was run: as §1
# ETV1 = ETV1 (Homo sapiens, UniProt P50549 1-477); settings: protein: recombinant; tags: N-terminal GST; dsDNA, one strand shown
# How it was run: as §1
# Chain of ETV5 (P41161 whole entry): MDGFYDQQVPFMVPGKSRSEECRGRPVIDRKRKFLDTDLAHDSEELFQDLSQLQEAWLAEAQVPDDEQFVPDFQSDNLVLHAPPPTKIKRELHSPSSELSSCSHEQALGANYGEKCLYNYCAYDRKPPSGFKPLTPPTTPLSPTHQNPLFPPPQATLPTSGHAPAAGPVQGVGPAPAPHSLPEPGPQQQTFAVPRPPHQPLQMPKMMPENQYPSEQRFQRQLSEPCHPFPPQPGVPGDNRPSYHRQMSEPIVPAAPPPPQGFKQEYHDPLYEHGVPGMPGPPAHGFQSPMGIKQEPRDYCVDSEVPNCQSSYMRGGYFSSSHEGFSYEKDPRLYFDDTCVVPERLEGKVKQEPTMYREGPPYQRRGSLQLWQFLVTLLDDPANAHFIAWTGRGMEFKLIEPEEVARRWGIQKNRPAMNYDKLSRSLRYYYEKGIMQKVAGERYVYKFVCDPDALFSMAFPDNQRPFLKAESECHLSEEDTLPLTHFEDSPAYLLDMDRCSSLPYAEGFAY
# Chain of SPIB (Q01892 whole entry): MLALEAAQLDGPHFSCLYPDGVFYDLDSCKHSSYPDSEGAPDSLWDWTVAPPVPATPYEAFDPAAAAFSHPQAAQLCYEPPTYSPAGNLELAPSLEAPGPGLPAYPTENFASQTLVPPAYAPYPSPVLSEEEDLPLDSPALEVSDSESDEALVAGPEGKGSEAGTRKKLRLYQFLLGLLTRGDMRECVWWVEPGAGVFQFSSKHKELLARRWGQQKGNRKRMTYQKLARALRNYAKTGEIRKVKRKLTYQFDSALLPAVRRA
# Chain of ELF1 (P32519 whole entry): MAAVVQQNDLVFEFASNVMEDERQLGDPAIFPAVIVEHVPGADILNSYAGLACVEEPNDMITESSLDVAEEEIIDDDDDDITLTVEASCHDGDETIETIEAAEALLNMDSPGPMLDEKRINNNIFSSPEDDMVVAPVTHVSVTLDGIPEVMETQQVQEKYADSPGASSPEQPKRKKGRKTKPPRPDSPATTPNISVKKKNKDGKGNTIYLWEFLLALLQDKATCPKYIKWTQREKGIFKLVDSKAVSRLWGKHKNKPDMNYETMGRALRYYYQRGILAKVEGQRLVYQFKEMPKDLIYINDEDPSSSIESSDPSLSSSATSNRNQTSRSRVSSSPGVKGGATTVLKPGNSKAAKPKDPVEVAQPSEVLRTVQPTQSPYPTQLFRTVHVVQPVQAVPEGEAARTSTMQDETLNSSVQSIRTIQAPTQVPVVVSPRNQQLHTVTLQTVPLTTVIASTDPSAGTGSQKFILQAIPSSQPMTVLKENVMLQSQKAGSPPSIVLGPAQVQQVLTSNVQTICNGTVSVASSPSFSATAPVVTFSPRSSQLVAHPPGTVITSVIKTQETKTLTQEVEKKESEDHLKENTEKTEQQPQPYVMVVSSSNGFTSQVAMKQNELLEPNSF
# Chain of HSF1 (Q00613 whole entry): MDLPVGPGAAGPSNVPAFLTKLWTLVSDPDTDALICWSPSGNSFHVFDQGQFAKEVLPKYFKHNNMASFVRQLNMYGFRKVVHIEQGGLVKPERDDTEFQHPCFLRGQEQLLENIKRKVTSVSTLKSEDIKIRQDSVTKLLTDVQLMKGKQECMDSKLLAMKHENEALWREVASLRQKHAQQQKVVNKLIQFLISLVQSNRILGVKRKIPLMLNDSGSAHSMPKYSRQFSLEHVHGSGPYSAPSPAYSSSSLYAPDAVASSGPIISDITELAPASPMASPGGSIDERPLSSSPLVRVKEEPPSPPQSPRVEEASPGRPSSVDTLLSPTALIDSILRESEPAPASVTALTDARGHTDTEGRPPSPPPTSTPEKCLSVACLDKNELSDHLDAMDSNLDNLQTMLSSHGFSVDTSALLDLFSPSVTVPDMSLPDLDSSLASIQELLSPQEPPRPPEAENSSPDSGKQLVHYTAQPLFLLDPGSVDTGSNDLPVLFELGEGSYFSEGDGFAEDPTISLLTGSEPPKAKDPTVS
# Chain of CRX (O43186 whole entry): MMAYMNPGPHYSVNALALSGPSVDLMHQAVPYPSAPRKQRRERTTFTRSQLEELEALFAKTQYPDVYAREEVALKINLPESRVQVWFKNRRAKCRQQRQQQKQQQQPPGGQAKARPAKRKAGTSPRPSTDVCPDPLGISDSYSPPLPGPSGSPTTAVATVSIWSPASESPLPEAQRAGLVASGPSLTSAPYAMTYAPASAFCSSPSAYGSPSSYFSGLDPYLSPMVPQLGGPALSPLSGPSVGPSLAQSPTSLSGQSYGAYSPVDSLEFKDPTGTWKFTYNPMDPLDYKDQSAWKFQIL
# Chain of ELF4 (Q99607 whole entry): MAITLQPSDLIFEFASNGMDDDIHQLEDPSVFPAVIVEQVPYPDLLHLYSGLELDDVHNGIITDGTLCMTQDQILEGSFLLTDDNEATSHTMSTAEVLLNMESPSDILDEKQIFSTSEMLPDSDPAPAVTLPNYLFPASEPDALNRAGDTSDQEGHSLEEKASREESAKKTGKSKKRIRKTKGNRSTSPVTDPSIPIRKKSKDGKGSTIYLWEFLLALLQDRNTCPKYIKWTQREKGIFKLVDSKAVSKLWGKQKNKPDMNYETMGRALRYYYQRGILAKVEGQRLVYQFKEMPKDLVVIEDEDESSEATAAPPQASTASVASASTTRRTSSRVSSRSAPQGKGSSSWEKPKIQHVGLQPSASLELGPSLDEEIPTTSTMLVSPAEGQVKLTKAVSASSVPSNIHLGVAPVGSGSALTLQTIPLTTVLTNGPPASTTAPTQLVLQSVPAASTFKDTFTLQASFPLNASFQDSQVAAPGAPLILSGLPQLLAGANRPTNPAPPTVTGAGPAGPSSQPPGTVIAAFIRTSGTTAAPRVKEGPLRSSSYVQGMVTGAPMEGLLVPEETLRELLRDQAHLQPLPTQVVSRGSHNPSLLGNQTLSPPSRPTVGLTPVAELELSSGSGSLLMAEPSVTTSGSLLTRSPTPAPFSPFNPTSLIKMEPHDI
# Chain of ETV1 (P50549 whole entry): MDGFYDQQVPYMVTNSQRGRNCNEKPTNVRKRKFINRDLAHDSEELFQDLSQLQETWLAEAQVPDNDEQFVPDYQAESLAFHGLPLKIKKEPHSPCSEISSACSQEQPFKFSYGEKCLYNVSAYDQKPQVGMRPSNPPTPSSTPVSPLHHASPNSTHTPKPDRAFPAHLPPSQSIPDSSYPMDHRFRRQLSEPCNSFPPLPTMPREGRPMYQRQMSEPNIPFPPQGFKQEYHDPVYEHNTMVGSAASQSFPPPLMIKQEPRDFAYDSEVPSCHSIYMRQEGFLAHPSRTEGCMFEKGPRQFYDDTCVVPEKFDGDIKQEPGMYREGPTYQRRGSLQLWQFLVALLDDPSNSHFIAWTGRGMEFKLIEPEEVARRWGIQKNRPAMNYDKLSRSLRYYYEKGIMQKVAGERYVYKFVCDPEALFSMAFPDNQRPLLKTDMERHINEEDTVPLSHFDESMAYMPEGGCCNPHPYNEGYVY
sequence,measurement,setting,value
CAAAGC,binding signal,FLI1,"1.08 fold enrichment (6-mer frequency, TF over GST control)"
same,binding signal,ELK1,"1.02 fold enrichment (6-mer frequency, TF over GST control)"
same,binding signal,GABPA,"1.16 fold enrichment (6-mer frequency, TF over GST control)"
same,binding signal,ERG,"1 fold enrichment (6-mer frequency, TF over GST control)"
same,binding signal,ELF1,"1.17 fold enrichment (6-mer frequency, TF over GST control)"
same,binding signal,SPI1,"1.03 fold enrichment (6-mer frequency, TF over GST control)"
same,binding signal,SPIB,"1.04 fold enrichment (6-mer frequency, TF over GST control)"
same,binding signal,ELK3,"1.1 fold enrichment (6-mer frequency, TF over GST control)"
same,binding signal,FEV,"1.14 fold enrichment (6-mer frequency, TF over GST control)"
same,binding signal,ETV5,"1.05 fold enrichment (6-mer frequency, TF over GST control)"
same,binding signal,HSF1,"1.04 fold enrichment (6-mer frequency, TF over GST control)"
same,binding signal,ELF4,"1.05 fold enrichment (6-mer frequency, TF over GST control)"
same,binding signal,ELK4,"1.24 fold enrichment (6-mer frequency, TF over GST control)"
same,binding signal,ETV2,"1.09 fold enrichment (6-mer frequency, TF over GST control)"
same,binding signal,ELF3,"1.03 fold enrichment (6-mer frequency, TF over GST control)"
same,binding signal,CRX,"1.3 fold enrichment (6-mer frequency, TF over GST control)"
same,binding signal,ETV1,"1.08 fold enrichment (6-mer frequency, TF over GST control)"
